Bioassay records: PubChem, National Center for Advancing Translational Sciences (NCATS)
In the library only some 1.7% were active in any assay of this set; here they are far more common.
GLP1R inv ag: acts as inverse agonist at human GLP-1 receptor | P43220 | HEK293 GLP-1R CRE-luciferase, luminescence, 24 h; GLP-1R form is constitutively active | Potency, µM (doses to about 38.3 µM), inactives show at the highest dose activity change, negative = inhibition, usual class: inhibitors | actives 1.6% (n = 410,000); further: on the % scale 0 is the no-effect control and ±100 the full control effect; nearly all actives have a fitted effect of over 55% in size
Target sequence (P43220 whole entry, looked up): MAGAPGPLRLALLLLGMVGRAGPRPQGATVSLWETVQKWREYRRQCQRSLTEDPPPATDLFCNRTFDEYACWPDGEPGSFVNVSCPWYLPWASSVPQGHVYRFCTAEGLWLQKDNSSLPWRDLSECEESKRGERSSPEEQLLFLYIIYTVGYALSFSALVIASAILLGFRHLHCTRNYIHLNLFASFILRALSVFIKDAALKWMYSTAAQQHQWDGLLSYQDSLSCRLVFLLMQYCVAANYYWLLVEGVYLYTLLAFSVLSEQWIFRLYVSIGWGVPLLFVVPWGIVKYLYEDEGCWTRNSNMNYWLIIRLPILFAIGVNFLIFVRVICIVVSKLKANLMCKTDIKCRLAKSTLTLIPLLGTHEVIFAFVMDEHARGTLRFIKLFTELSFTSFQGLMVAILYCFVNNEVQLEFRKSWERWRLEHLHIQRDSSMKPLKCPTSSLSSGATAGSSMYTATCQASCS
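Readout was luciferase luminescence, measured 12 min after detection reagent at room temperature. Beforehand, GLP-1R reporter HEK293 cells had sat 12 h, then received compounds for 24 hr at 37 deg C.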
HEK293 tox: cytotoxicity counter-screen for GLP-1 receptor inverse agonists. Potency, µM (highest dose often 38.3 µM), for the others: at the highest dose activity change, negative = inhibition, hits mostly inhibitors. actives 0.13% (n = 410,000). AID 624418. HEK293 cAMP-luciferase reporter cells, luminescence, 24 h;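 further: loss of luciferase light is scored as toxicity; on the % scale 0 is the no-effect control and ±100 the full control effect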
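Quantitative HTS format, 1536 wells, 200 cells/uL seeded. Compounds: 23 nL, 24 h, 37 °C. Detection: luciferase reagent, luminescence at 12 min RT; decreased signal taken as cytotoxic.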
GLP1R ag: GLP-1 receptor (human) agonism; P43220; HEK293 GLP-1R CRE-luciferase, luminescence, 4-6 h; cells express a hypersensitive GLP-1R form; actives 0.007% (n = 380,000); Potency, µM (doses to about 45.6 µM), for the others: at the highest dose activation, most hits filed as activators; further: % of control where 0% means no effect
PTHR1 agonist: agonists of human PTHR1 parathyroid hormone receptor. Q03431. HEK293 GP2 PTHR1 cells, GloSensor cAMP luminescence, 1 h. Potency, µM (top dose mostly 115 µM), inactives show at the top dose activation, hits mostly activators. actives 0.075% (n = 410,000). AID 743266; further: nearly all actives have a fitted effect of over 55% in size
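HEK-293-derived GP2 cells expressing PTHR1 and a GloSensor cAMP reporter, 3,000/well, plated overnight, given luciferin plus IBMX (each 0.5 mM as added) for 1 h at 37 °C, then compound for 1 h at 37 °C. Luminescence was read after 15 min at room temperature.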
Active calls of the source: *; i = inactive; ? = inconclusive; · = no result given; [ ] = remark or other dose. The call rests on the fitted dose curve; in most records, active means well fitted curve in the direction sought with a large enough effect; inconclusive means small, poorly fitted or top-dose-only effect, or another doubt; inactive means no such curve, though single readings can be large; an effect the other way counts as inactive or inconclusive. Potency means the concentration at half of the fitted maximal effect.

SMILES	GLP1R inv ag	HEK293 tox	GLP1R ag	PTHR1 agonist
CN(C)CCCNc1ncnc2scc(-c3ccccc3)c12	11.2µM*	0.0%	-4.3%	i
N#Cc1nc(-c2ccc(COc3ccccc3)o2)oc1NCc1cccnc1	6.5%	-17.3%	·	-58.8%
Cc1ccc(-c2cc(C(=O)N3CCOCC3)no2)cc1	3.16µM*	4.9%	-5.7%	-40.6%
COc1cc(OC)c(NC(=O)CCCn2nc(C)c3sc4ccccc4c3c2=O)cc1Cl	-1.9%	3.9%	·	i
CCOC(=O)N1CCN(c2ccccc2OC)CC1	18.8%	-7.6%	-0.7%	-19.2%
CCN(CC)c1ccc(C(=O)Nc2cccc(F)c2)cc1	5.62µM*	-28.6%	25.0%	-13.9%[57.5 µM]
Cc1ccc(S(=O)(=O)Nc2cc(Cl)c3oc4c(c3c2)C(=O)CC(C)(C)C4)cc1	-6.6%	11.0%	·	-8.6%
Cc1cc(CN(C)C(=O)c2cc(COc3ccc(C)c(C)c3)on2)on1	?	23.2%	0.7%	-19.5%
CCSc1nc2ccccc2c(=O)n1C1CCOC(C)(C)C1 (stereo unspecified)	?	-5.0%	22.6%	-7.2%
N#Cc1ccc(NC(=O)Nc2ccc(Cl)cc2)cc1	6.31µM*	-26.2%	-22.0%	-25.1%
Cc1cc(C)nc(-n2nc(C)c(Br)c2Nc2ccc(Br)cc2)n1	?	5.62µM*	1.4%	-0.1%
COc1cc(/C=C/CN2CCC(C(=O)NC(c3ccc(F)cc3)c3ccc4ccccc4n3)CC2)ccc1OC(C)=O (stereo unspecified)	10µM*	?	-5.1%	-45.5%
CCCCNCCCOc1ccc(C)cc1Br	?	-26.1%	-8.5%	?
CCc1ccc(-c2nc(CN3CCC(C(=O)NCCN(CC)c4ccccc4)CC3)c(C)o2)cc1	?	-18.1%	-0.6%	-17.0%
S=C(Nc1cccc(Br)c1)c1ccccc1	12.6µM*	-5.5%	4.4%	-30.6%
CN(C)CCNc1ncnc2c1cnn2-c1ccc(Cl)cc1	3.16µM*	?	-14.3%	-60.2%
Cc1ccc(-c2nnc(Nc3ccc(F)cc3)c3ccccc23)cc1S(=O)(=O)N1CCN(C)CC1	1.6%	-5.7%	·	-8.7%
Cc1ccccc1C(=O)N(Cc1nc2ccccc2c(=O)[nH]1)C1CCCC1	12.6µM*	-7.5%	8.4%	-11.9%
CN1c2ccccc2-c2nc(SCC(=O)Nc3ccccc3C(F)(F)F)ncc2S1(=O)=O	-3.6%	-8.1%	·	-41.3%
Cc1ccc(CCNC(=O)c2ccc3c(c2)nc2n3CCOC2)cc1	2.0%	5.3%	·	i
CCOC(=O)c1ccc(Nc2c(-c3ccc(O)cc3)nc3nc[nH]n23)cc1	6.8%	0.7%	·	-19.9%
CCN(CC)S(=O)(=O)c1ccc2nnn(OCC(=O)Nc3cccc(C#N)c3)c2c1	-0.4%	-28.6%	10.5%	-31.8%
CC(C)NC(=O)Nc1ccc2c(c1)C(=O)N([C@H](C)CO)C[C@H](C)[C@@H](CN(C)Cc1ccc(C(F)(F)F)cc1)OCCCC[C@H](C)O2	10µM*	-26.8%	2.5%	-21.9%
CCOC(=O)C1(CCOc2ccccc2)CCN(Cc2cccc(OC)c2OC)CC1	10µM*	-4.0%	20.8%	-17.4%
Cc1ccccc1OCC(O)CNC1CCC(NCC(O)COc2ccccc2C)CC1 (stereo unspecified)	1.26µM*	?	-9.6%	?
SMILES	GLP1R inv ag	HEK293 tox	GLP1R ag	PTHR1 agonist
COc1cccc(-c2cc(C(F)(F)F)n3nc(N)nc3n2)c1	123.2%	-11.3%	10.2%	-13.4%[57.5 µM]
Cc1ccc(NC(=O)CN(C)C(=O)C(Sc2ccccc2)c2ccccc2)cc1 (stereo unspecified)	8.91µM*	-25.7%	0.0%	-32.8%
CC(=O)N1CCOc2cc(S(=O)(=O)Nc3cccc(C(F)(F)F)c3)c(Cl)cc21	?	-1.5%	·	-15.0%
COc1cccc(NC(=O)N2CCN(c3nc(-c4cccc(OC)c4)cs3)CC2)c1	12.6µM*	-21.6%	-4.7%	-45.7%
Cc1cc(C)cc(Oc2nc(-c3ccccc3)cc(C)c2S(C)(=O)=O)c1	4.47µM*	-9.6%	3.0%	-17.4%[57.5 µM]
C#CCN(C[C@@H]1[C@@H](OC(=O)NCC2CCCCC2)[C@@H](OC(=O)NCC2CCCCC2)Cn2c(=O)ccc(=O)n21)S(=O)(=O)c1ccc(C)cc1	2.51µM*	?	-13.7%	-84.7%
CN(Cc1ccc(C(C)(C)C)cc1)c1cccc2ccccc12	·	·	-0.8%	·
COc1ccc(C2C=C(c3ccccc3)Nc3nc(NC(=O)/C=C/c4ccc(Cl)cc4)nn32)cc1 (stereo unspecified)	21.5%	73.2%	·	i
C=CCn1c(-c2csc(-c3ccc(Cl)cc3)n2)n[nH]c1=S	?	3.55µM*	-24.9%	13.6%[57.5 µM]
COc1ccc(CCNC(=O)CSc2cn(CCNC(=O)c3cccc(C(F)(F)F)c3)c3ccccc23)cc1OC	?	-14.1%	-2.8%	-45.7%
COC1C=CO[C@@]2(C)Oc3c(C)c(O)c4c(O)c(c(C=NN5CCN(C)CC5)c(O)c4c3C2=O)NC(=O)/C(C)=C\C=CC(C)C(O)[C@@H](C)C(O)C(C)[C@H](OC(C)=O)C1C (stereo partly specified)	·	·	-2.9%	·
COc1ccc(CCC(=O)N2c3ccccc3N=C(c3ccc(C(F)(F)F)cc3)C2C(=O)NC(C)(C)C)cc1 (stereo unspecified)	4.47µM*	25.8%	·	i
CCOc1ccc(N(C)S(=O)(=O)c2cc(-c3cc(C)no3)ccc2C)cc1	?	0.8%	-0.6%	-29.4%
CCCc1nc2ccccc2n2c(-c3ccc(C)cc3)c3c(=O)n(C)c(=O)n(C)c3c12	0.9%	5.2%	·	-18.3%
Cc1cc(C)nc(N/N=C/c2ccccc2OCc2cccc(Br)c2)n1	3.55µM*	3.98µM*	6.6%	-93.7%
COc1ccc(OC)c(S(=O)(=O)NCCc2sc(C)nc2C)c1	4.2%	-11.6%	9.3%	-2.7%
CCOc1ccccc1N1CCN(C(=S)NCc2ccc(Cl)cc2)CC1	11.2µM*	-0.1%	21.3%	-54.5%
NC(=S)NN=C(c1ccc(F)cc1)C1CC1	?	10µM*	-5.5%	-19.6%
O=C(Nc1cccc(Cl)c1)C1CCCN(c2ncnc3c2nc2n3CCCCC2)C1 (stereo unspecified)	46.0%	?	·	-90.0%
CCN(CC)CCCNC(=O)c1nn(C)c2c1CS(=O)(=O)c1ccccc1-2	13.1%	-3.8%	·	i
Cc1ccc(Cn2cnc3nc4c(cc3c2=O)CC(C)CC4)cc1 (stereo unspecified)	40.1%	6.4%	·	-41.9%
